Peg3 promoter = Peg3 promoter-driven luciferase inhibitors, primary screen, cell-based, HeLa, luciferase luminescence; HeLa PEG-Prom luciferase reporter, overnight; inhibition, % at 20 µM; 360,000 compounds, 1.7% hits;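 active means inhibition of at least 50% at 20 µM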
PAX8 inh HTS = inhibitors of PAX8-driven TPO luciferase reporter, primary screen, RMG-I cells, single concentration. 360,000 compounds, 1.2% hits. inhibition, % at 12.6 µM. AID 652154, 2013. SteadyGlo, 24 h;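 active means mean replicate inhibition at least 60% with every replicate also reaching 60%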;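 further: luciferase light reporting Pax8 driven TPO promoter activity; plate controls were median of neutral control wells for no effect and mitoxantrone controls for full effect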
EBV LMP1 NFkB = EBV LMP1-driven NF-kappaB luciferase reporter inhibitors, primary screen, cell-based, luminescence, single point; LMP1-induced NF-kappaB luciferase reporter cells; inhibition, % at 12.5 µM; 350,000 compounds, 0.69% hits; in the data active means inhibition above about 41%;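 further: 0% = neutral control wells and 100% = reference inhibitor control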
Shn3 inh set2 = reduction of Shn3 3'UTR firefly luciferase signal, primary screen, Schnurri-3 inhibitor project, cell-based, Clone20 osteoblasts, set 2; Clone20 osteoblast Shn3 3'UTR firefly luciferase, 24 h; inhibition, % at 12.5 µM; 360,000 compounds, 0.52% hits;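 active means mean inhibition of at least 75% with every replicate also reaching 75%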;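 further: 0% = median of neutral control wells and 100% = pilot-screen positive control compound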
MITF TRPM1 inh = inhibitors of MITF-dependent TRPM1 promoter reporter, primary screen, cell-based, SK-MEL-5, single point, luciferase; SK-MEL-5 TRPM1 promoter luciferase, 24 h; inhibition, % at 12.5 µM; 330,000 compounds, 0.83% hits;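 active means mean inhibition across replicates of 60% or more, whatever share of single replicates reaches that level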
HIF-2a block = HIF-2a reporter inhibitors, primary screen, luminescence, 786-0 RCC cells. 786-0 RCC cells HIF-2a reporter, luciferase luminescence, overnight. inhibition, % at 18.8 µM. 360,000 compounds, 0.72% hits;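 active means inhibition of the luminescence signal of 40% or more relative to plate controls, in a single-dose primary screen at 18.75 µM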
* marks the source's active call; other numbers are inactive results; nt = no result shown. Hits are enriched below; roughly 2.8% of the tested compounds scored in any of these assays.

SMILES	Peg3 promoter	PAX8 inh HTS	EBV LMP1 NFkB	Shn3 inh set2	MITF TRPM1 inh	HIF-2a block
COCC(=O)N1[C@@H]2Cn3c(ccc(/C=C/c4ccccc4)c3=O)[C@H]1[C@@H](C(=O)N1CCOCC1)[C@@H]2CO	nt	-4.4	nt	nt	nt	nt
C[C@H](NC(=O)C[C@H]1C=C[C@@H](NC(=O)C2CC2)[C@H](CO)O1)c1ccccc1	nt	4.3	nt	nt	nt	nt
O=C(NCCc1ccc(Cl)cc1)C12CC3CC(CC(O)(C3)C1)C2	-49.2	-4.0	58.2*	-10.4	-18.2	-45.1
CCCN(C)C[C@H]1OCCCC[C@@H](C)Oc2ccc(NC(=O)c3ccccc3)cc2C(=O)N([C@H](C)CO)C[C@H]1C	nt	83.3*	nt	nt	nt	nt
O=C1C=CC2(O[C@H](c3ccccc3)[C@@H](c3ccccc3)O2)[C@H](Sc2ccccc2O)C1	107.8*	34.7	82.2*	95.6*	94.2*	89.1*
Cc1ccc(-c2nn3c(C)nnc3s2)cc1NC(=O)c1ccc(-c2cccc(Cl)c2)o1	3.1	30.7	15.8	16.2	-11.3	-14.7
Cc1ccc(S(=O)(=O)N(C)C[C@H]2Oc3cc(C#Cc4ccncc4)ccc3S(=O)(=O)N([C@@H](C)CO)C[C@@H]2C)cc1	nt	102.8*	nt	nt	nt	nt
COc1ccc2[nH]c3c(C)c4ccncc4c(C)c3c2c1	106.5*	nt	-11.2	-45.1	95.3*	14.9
CC(C)NC(=O)N1C[C@H]2[C@@H](c3ccccc31)[C@H](CO)N2Cc1ccc(Cl)cc1	nt	20.9	nt	nt	nt	nt
CCCn1c(C(C)NC(=O)c2ccccc2)nc2ccccc21 (stereo not given)	8.4	nt	0.5	0.5	14.3	-9.7
COc1cc2ccnc(Cc3cccc(OC)c3OC)c2cc1OC	14.9	4.8	19.9	86.0*	10.4	9.0
COc1cc(OC)c2cc(C(=O)N/N=C/c3cccc(OC)c3O)[nH]c2c1	56.7*	29.3	-2.6	95.6*	53.5	-23.9
COCC(=O)N(C)C[C@@H]1Oc2ncc(-c3ccccc3F)cc2C(=O)N([C@H](C)CO)C[C@@H]1C	nt	-14.9	nt	nt	nt	nt
Cc1ccc(C)c(/C=C/C(=O)c2ccccc(=O)c2O)c1	17.4	26.3	-110.7	66.4	30.3	71.7*
O=C(C1CCC(CNS(=O)(=O)c2cccs2)CC1)N1CCN(c2ccc(Cl)cc2)CC1 (stereo not given)	7.5	68.1*	32.7	87.7*	69.0*	20.6
C[C@H](CO)N1C[C@H](C)[C@@H](CN(C)C(=O)NC2CCCCC2)Oc2ccc(NC(=O)Nc3ccc(C(F)(F)F)cc3)cc2CC1=O	nt	59.1	nt	nt	nt	nt
CC(=O)N1CC2(C1)[C@H](c1ccccc1)[C@@H](CO)N2S(=O)(=O)c1ccccc1	nt	-7.5	nt	nt	nt	nt
CCN(CC)c1ccc(NC(=O)Cn2c(C(C)NC(=O)c3ccc(C)cc3)nc3ccccc32)cc1 (stereo not given)	99.4*	10.0	-16.1	-6.0	8.1	-46.3
C[C@@H]1CCCCO[C@H](CN(C)CC2CCCCC2)[C@H](C)CN([C@H](C)CO)C(=O)c2cc(NS(=O)(=O)c3ccc(Cl)cc3)ccc2O1	nt	95.2*	nt	nt	nt	nt
Cc1ccc(-c2[nH]ncc2/C=N/n2c(COc3ccccc3)nc3ccccc3c2=O)cc1	52.1*	-12.2	9.4	-2.2	-2.5	13.8
COC(=O)[C@@]1(Cc2ccc(F)cc2)[C@H]2C(CC(=O)C(=O)N3CCCC3)C(=O)C[C@H]2CN1C(=O)c1ccccc1 (stereo not given in full)	nt	0.7	nt	nt	nt	13.6
C[C@@H]1CCCCO[C@@H](CN(C)Cc2ccc(C(=O)O)cc2)[C@H](C)CN([C@H](C)CO)C(=O)c2cc(NC(=O)Nc3ccc(C(F)(F)F)cc3)ccc2O1	nt	-14.3	nt	nt	nt	nt
O=C(c1ccccc1)c1c[nH]c(C(=O)C(Cl)(Cl)Cl)c1	39.5	-6.6	-6.7	-5.9	5.0	-4.7
COC(=O)[C@]1(Cc2ccccc2)N=C(c2ccc(OCCCO)cc2)O[C@@H]1c1ccccc1CN=[N+]=[N-]	nt	10.5	nt	nt	nt	nt
Nc1ccc2oc(-c3cccc4ccccc34)nc2c1	-25.8	nt	26.7	30.5	47.2	87.4*

Screening results deposited in PubChem BioAssay by several laboratories.
